Bioassay records as filed in PubChem BioAssay.
HP1b chromo inh: inhibitors of HP1-beta chromodomain binding to methylated histone tails | AlphaScreen HP1-beta / biotin-H3K9me3 peptide binding | AID 540317 | P83916 | hit rate 0.56% among 390,000 | Potency, µM (doses to about 114 µM), for inactives: at the top dose activity change, negative = inhibition, usual class: inhibitors; also: nearly all actives have a fitted effect of over 70% in size
Target sequence (P83916 whole entry, looked up): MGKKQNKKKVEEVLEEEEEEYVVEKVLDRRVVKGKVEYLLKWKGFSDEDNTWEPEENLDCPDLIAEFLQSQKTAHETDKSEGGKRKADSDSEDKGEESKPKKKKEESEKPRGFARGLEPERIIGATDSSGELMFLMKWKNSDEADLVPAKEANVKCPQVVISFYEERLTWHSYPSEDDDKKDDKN
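HP1-beta protein (50 nM final) preincubated 30 min at room temperature with biotinylated H3(1-18)K9me3 peptide (50 nM) in PBS pH 7.4, 0.01% Tween-20, then compound added for 30 min. AlphaScreen streptavidin donor/nickel chelate acceptor beads (10 ug/mL final), 30 min dark, luminescence read.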
Sfp PPTase inh: blocks B. subtilis Sfp PPTase activity; Q9F4F7; Biochemical Sfp PPTase activity, qHTS; Potency, µM, without a hit: largest response in the series, negative = inhibition, actives largely listed as inhibitors; hit rate 3.5% among 310,000;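 also: the enzyme is Sfp with the accession as filed and its product quenches rhodamine fluorescence; 0% = enzyme reaction without inhibitor and -100% = no enzyme wells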
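Compounds were incubated with enzyme (final 15 nM) for 15 min at room temperature before substrate addition started the reaction. Fluorescence at 525 nm excitation, 598 nm emission was recorded immediately and after 30 minutes.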
JMJD2A Tudor inh: inhibitors of human JMJD2A Tudor domain; hit rate 4.4% among 390,000; AlphaScreen JMJD2A-Tudor / H3K4me3 peptide binding; Potency, µM (top dose mostly 114 µM), inactives show top-dose activity change, negative = inhibition, hits mostly inhibitors; also: % is scaled to controls: 0 for no effect and ±100 for the full control effect; nearly all actives have a fitted effect of over 50% in size
L3MBTL1 inh: L3MBTL1 (human) inhibition; AlphaScreen L3MBTL1–H3K9me1 peptide binding; Potency, µM (doses to about 57.1 µM), for inactives: top-dose activity, negative = inhibition, most hits filed as inhibitors; hit rate 0.66% among 230,000; also: % is scaled to controls: 0 for no effect and ±100 for the full control effect; nearly all actives have a fitted effect of over 60% in size
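L3MBTL1 50 nM + b-AHA-H3(1-15)K9me1 75 nM, 30 min RT; compound added, 30 min RT; streptavidin donor/Ni-chelate acceptor beads 10 ug/mL each final, 30 min RT dark; AlphaScreen read.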
BAZ2B inh: blocks human BAZ2B | Q9UIF8 | AlphaScreen BAZ2B-H3K14Ac peptide displacement | Potency, µM (doses to about 114 µM), inactives show at the highest dose activity change, negative = inhibition, usual class: inhibitors | hit rate 4.4% among 360,000 | AID 504333; also: % is scaled to controls: 0 for no effect and ±100 for the full control effect; nearly all actives have a fitted effect of over 60% in size
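BAZ2B 50 nM plus b-H3(5-23)K14Ac 50 nM, PBS pH 7.4/0.01% Tween-20, 30 min RT; compound added (max 110 uM), 30 min RT; streptavidin donor/Ni-chelate acceptor beads 10 ug/mL final, 20 min dark; AlphaScreen read.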
G9a inh: G9a (human) methyltransferase inhibition. hit rate 8.8% among 350,000. Potency, µM (top dose mostly 102 µM), inactives show at the top dose activity, negative = inhibition, actives largely listed as inhibitors. G9a H3K9 monomethylation, AlphaScreen, 2 h. Q96KQ7; also: % is scaled to controls: 0 for no effect and ±100 for the full control effect; nearly all actives have a fitted effect of over 75% in size
Target sequence (Q96KQ7 913-1193 limits assumed): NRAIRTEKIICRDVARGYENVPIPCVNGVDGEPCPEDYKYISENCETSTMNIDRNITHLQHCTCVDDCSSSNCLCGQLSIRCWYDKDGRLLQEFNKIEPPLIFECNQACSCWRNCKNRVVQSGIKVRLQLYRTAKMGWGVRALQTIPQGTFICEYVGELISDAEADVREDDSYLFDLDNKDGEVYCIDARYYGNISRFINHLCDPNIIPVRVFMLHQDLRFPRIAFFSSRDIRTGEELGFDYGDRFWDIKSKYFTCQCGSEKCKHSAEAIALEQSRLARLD
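G9a (20 nM) preincubated 15 min RT with compounds, then 500 nM biotinylated H3K9 peptide and 20 uM SAM added; 2 h RT reaction. Monomethyl-H3K9 product detected by AlphaScreen with anti-H3K9me1 antibody, streptavidin donor and anti-rabbit IgG acceptor beads.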
* marks the source's active call; other numbers are inactive results; ? = inconclusive; . = no result given; [ ] = dose if it differs, or a comment. Hits are enriched below; roughly 12% of the tested compounds scored in any of these assays. Calls follow the shape of the dose curve; as a rule, active = well fitted curve in the direction sought with a large enough effect; inconclusive = small, poorly fitted or top-dose-only effect, or another doubt; inactive = no such curve, though single readings can be large; an effect the other way counts as inactive or inconclusive. Potency is read from the fitted curve at half-maximal effect.

SMILES | HP1b chromo inh | Sfp PPTase inh | JMJD2A Tudor inh | L3MBTL1 inh | BAZ2B inh | G9a inh
COc1ccc(C)cc1NC(=O)N1CCN(S(=O)(=O)c2ccc3c(ccn3C)c2)CC1 | 6%[57 µM] | . | -18% | . | -15% | -6%[59 µM]
O=C(COC(=O)c1ccc(S(=O)(=O)NCc2ccco2)cc1)Nc1ccc(Cl)cn1 | -31% | -2% | ? | ? | 56µM* | 50µM*
O=C(Cc1ccccc1)N/N=C/c1cccn1-c1ccc([N+](=O)[O-])cc1 | ? | -16% | -33% | ? | 25µM* | 7.1µM*
Cn1cnnc1SCC(=O)c1ccco1 | 57% | -21% | -5% | 0% | -3% | 45µM*
C[C@H](NC(=O)[C@@H]1C[C@H]1[C@@H](NC(=O)OCc1ccccc1)c1ccccc1)c1ccccc1 | . | 23% | . | . | . | .
C=CCn1c(COc2ccc(Cl)cc2)nnc1SCC(=O)NCC(=O)OCC | 24% | 15% | -19% | -4% | -26% | 28µM*
COCCSc1ccccc1C(=O)Nc1ccc2c(c1)OCCO2 | 59% | -9% | 2% | . | 2% | 3.5µM*
CN1CCN(c2ncc3nc(-c4ccccc4)c(=O)n(CCc4ccccc4)c3n2)CC1 | . | 1% | . | . | . | 30%[0.501 µM]
CCOc1cc(N2CCOCC2)c(OCC)cc1NC(=O)CN1CCN(Cc2ccc3c(c2)OCO3)CC1 | -5% | 10% | -35% | 1% | -24% | 14%[12.7 µM]
O=C(/C=C/c1ccco1)NC1CCCC1 | 10% | 28µM* | -4% | . | ? | ?
CCCN(Cc1cccs1)C(=O)Nc1ccc(F)c(Cl)c1 | 47% | . | 19% | . | 13% | 7%[59 µM]
OC(C#CCN1CCCC1)(c1ccccc1)c1cccnc1 (centres undefined) | 4% | ? | 28µM* | . | 79µM* | 8.9µM*
COc1cc(C2C(C(=O)c3ccco3)=C(O)C(=O)N2Cc2ccccc2)ccc1O (centres undefined) | -5% | 1% | 56µM* | . | -29% | 71µM*
CCN1C(c2ccc(F)cc2)=CS/C1=C(\C#N)c1nnc2n1-c1ccccc1SC2 | -16% | -23% | ? | -15% | ? | 32µM*
CCOc1ccccc1NC(=O)N1CCC(c2nc3ccccc3[nH]2)CC1 | 14% | 11% | -14% | . | -7% | -44%[12.7 µM]
COc1ccc(OC)c(CCNC(=O)CSc2ccsc2[N+](=O)[O-])c1 | -6% | 5% | 45µM* | -10% | ? | 32µM*
CCN1CCN(C(c2ccc(C(F)(F)F)cc2)c2ccc3cccnc3c2O)CC1 (centres undefined) | ? | -23% | 50µM* | . | 28µM* | 2.5µM*
CCCCc1nn2c(=O)cc(COC(=O)c3cccc(OC)c3)nc2s1 | 2% | . | -5% | . | -1% | 13%[59 µM]
COc1ccc(N2CCN(C(=O)c3cn(Cc4ccccc4)nc3-c3cccnc3)CC2)cc1 | 4% | . | -31% | -2% | -36% | 8.9µM*
OCc1ccccc1OCCCOc1cccc2cccnc12 | 10% | 20% | -21% | 2% | -5% | 15%
Cc1c(NC(=O)CSc2nc3ccc(Cl)cc3[nH]2)c(=O)n(-c2ccccc2)n1C | 18% | -7% | -12% | . | ? | 11µM*
CC(=O)Nc1cccc(NC(=O)CSc2ccc(-c3ccco3)nn2)c1 | 17% | 32µM* | ? | . | ? | 40µM*
CCCCNC(=O)[C@@H]1Cc2ccccc2N1C(=O)[C@H](N)CC | . | -36% | . | . | . | .
CCCn1c(SCC(=O)Nc2cc(S(=O)(=O)N3CCOCC3)ccc2Cl)n[nH]c1=O | 30% | ? | -4% | 8% | -21% | ?
Cc1cc(C)cc(OC(=O)c2snnc2C)c1 | 79% | . | 62% | . | 36% | -46%[59 µM]
SMILES | HP1b chromo inh | Sfp PPTase inh | JMJD2A Tudor inh | L3MBTL1 inh | BAZ2B inh | G9a inh
O=C(c1cc(-c2ccccc2Cl)nc2ccccc12)N1CCN(c2ccccc2O)CC1 | -6% | . | -32% | -13% | -35% | 56µM*
CCOC(=O)CCC(=O)c1c(C)oc2ccc(OC)cc12 | 59% | 17% | 24% | 17% | 6% | -4%[12.7 µM]
OC1(c2ccc(F)cc2)CN(c2ccccc2)C2=[N+]1CCS2 (centres undefined) | 15% | -10% | ? | -13% | ? | ?
COc1ccc(/C=N/NC(=O)CN2CCCc3ccccc32)c(OC)c1 | ? | 3% | 50µM* | . | 50µM* | ?
O=C1CCCC(=O)N1c1ccc(O)cc1 | 6% | 25% | -13% | -2% | -21% | 25%
Cc1ccc(-c2nnn(CC(=O)N3CCCCC3)n2)o1 | 28% | 18% | -7% | 18% | -3% | -7%
CC1=NN(c2ccccc2)C(=O)/C1=C/c1c(O)n(-c2ccc(F)c(Cl)c2)[nH]c1=O | ? | ? | 50µM* | -29% | 35µM* | ?
COc1cccc(C2=CC(c3ccccc3)n3ncnc3N2)c1 (centres undefined) | . | 0% | . | -7% | 56µM* | ?
Cc1csc(SCC(=O)Nc2nc(-c3ccccc3)cs2)n1 | 35% | -4% | -11% | 8% | 10% | -32%
CCOc1ccc(Br)cc1S(=O)(=O)N1CCCN(C)CC1 | 10% | 7% | -11% | . | -11% | 50µM*
O=C(NCC(c1cccnc1)N1CCc2ccccc21)c1ccc(F)c(F)c1 (centres undefined) | 29% | . | -11% | . | 0% | 3%[59 µM]
O=C(Cc1n[nH]c(=O)c2ccccc12)OCC(=O)c1ccccc1Cl | 31% | . | -16% | 3% | 0% | -49%
